Data reported in PubChem BioAssay (NCI).
Compounds without any hit were thinned out: in the full panel of roughly 83,000, 20% have a hit.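 The endpoint reported here, percent growth, reads 100 for growth as untreated, 0 for no net growth and -100 for all cells dead.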 Activity calls are given as the source filed them. Rule for the calls: active = growth percent below 10; inactive = the rest.

How the values were obtained:
Assay in all cases: NCI-60 one-dose screen, 48 h (100 = growth as untreated, 0 = no growth, -100 = all killed)
Details in all cases: 10 µM unless noted
NCI-H23 lung = test system: NCI-H23 lung
NCI-H226 lung = test system: NCI-H226 lung
NCI-H322M lung = test system: NCI-H322M lung
HOP-62 NSCLC = test system: HOP-62 NSCLC
NCI-H460 lung = test system: NCI-H460 lung
HOP-92 NSCLC = test system: HOP-92 NSCLC
NCI-H522 lung = test system: NCI-H522 lung
A549/ATCC NSCLC = test system: A549/ATCC NSCLC
786-0 renal = test system: 786-0 renal
COLO 205 colon = test system: COLO 205 colon
DU-145 prostate = test system: DU-145 prostate
K-562 leukemia = test system: K-562 leukemia
MALME-3M melanoma = test system: MALME-3M melanoma
MDA-MB-231 breast = test system: MDA-MB-231 breast
RXF 393 renal = test system: RXF 393 renal
SF-268 CNS = test system: SF-268 CNS
SF-295 CNS = test system: SF-295 CNS
SF-539 CNS = test system: SF-539 CNS
UACC-257 melanoma = test system: UACC-257 melanoma
M14 melanoma = test system: M14 melanoma

Measured: growth

Oc1c(I)cc(I)cc1CNCCCN(Cc1ccccn1)Cc1ccccn1
active: NCI-H23 lung -37% | NCI-H226 lung -78.4% | NCI-H322M lung -75.3% | HOP-62 NSCLC -52.7% | NCI-H460 lung -57.2% | HOP-92 NSCLC -76.1% | NCI-H522 lung -56.4% | A549/ATCC NSCLC -51.8% | 786-0 renal -95.4% | COLO 205 colon -34.2% | DU-145 prostate -45.8% | K-562 leukemia 5.96% | MALME-3M melanoma -73.2% | MDA-MB-231 breast -66.2% | RXF 393 renal -86.6% | SF-268 CNS -27.3% | SF-295 CNS -83.6% | SF-539 CNS -88.3% | UACC-257 melanoma -41.5% | M14 melanoma -72%

CCOC(=O)c1sc2ncc(-c3ccc(OC)cc3)n2c1C
inactive: NCI-H23 lung 85.9% | NCI-H226 lung 84.3% | NCI-H322M lung 97.3% | HOP-62 NSCLC 91.4% | NCI-H460 lung 103% | HOP-92 NSCLC 92.6% | NCI-H522 lung 74.7% | A549/ATCC NSCLC 104% | 786-0 renal 106% | COLO 205 colon 105% | DU-145 prostate 105% | K-562 leukemia 91.2% | MALME-3M melanoma 101% | MDA-MB-231 breast 92.4% | RXF 393 renal 111% | SF-268 CNS 98.1% | SF-295 CNS 96.4% | SF-539 CNS 91.8% | UACC-257 melanoma 105% | M14 melanoma 95.3%

COc1cc2cc(Oc3ccc(NC(=O)Nc4ccc(Cl)c(Cl)c4)cc3)c(C)nc2cc1OCCN1CCOCC1
inactive: NCI-H23 lung 58.9% | NCI-H226 lung 57.7% | NCI-H322M lung 105% | HOP-62 NSCLC 105% | NCI-H460 lung 91.8% | HOP-92 NSCLC 76.8% | NCI-H522 lung 67.5% | A549/ATCC NSCLC 76.7% | 786-0 renal 91.5% | COLO 205 colon 104% | DU-145 prostate 99.6% | K-562 leukemia 39.2% | MALME-3M melanoma 92.2% | MDA-MB-231 breast 97.1% | RXF 393 renal 84% | SF-268 CNS 94.3% | SF-295 CNS 80.1% | SF-539 CNS 93.6% | UACC-257 melanoma 74.3% | M14 melanoma 101%

COc1cc(C(=O)/C=C/c2ccc(OCCCCCC[P+](c3ccccc3)(c3ccccc3)c3ccccc3)cc2)cc(OC)c1OC
active: NCI-H23 lung -63% | NCI-H226 lung -29.2% | NCI-H322M lung -23.1% | HOP-62 NSCLC -62.2% | NCI-H460 lung -73.6% | HOP-92 NSCLC -26.2% | NCI-H522 lung -70.4% | A549/ATCC NSCLC -1.89% | 786-0 renal -92.4% | COLO 205 colon -95.3% | DU-145 prostate -1.64% | K-562 leukemia 0.54% | MALME-3M melanoma -37.9% | MDA-MB-231 breast -15.1% | RXF 393 renal -47.3% | SF-268 CNS -6.6% | SF-295 CNS -23.4% | SF-539 CNS -86.2% | UACC-257 melanoma -21.4% | M14 melanoma -55.8%

CC[C@H](C)C(=O)O[C@H]1CCC=C2C=C[C@H](C)[C@H](CC[C@@H]3CC=CC(=O)O3)[C@H]21
inactive: NCI-H23 lung 96.5% | NCI-H226 lung 107% | NCI-H322M lung 95.9% | HOP-62 NSCLC 99.6% | NCI-H460 lung 99% | HOP-92 NSCLC 42% | NCI-H522 lung 56.2% | A549/ATCC NSCLC 85.6% | 786-0 renal 95.5% | COLO 205 colon 103% | DU-145 prostate 88.7% | K-562 leukemia 46.4% | MALME-3M melanoma 92.5% | MDA-MB-231 breast 97.6% | RXF 393 renal 96.6% | SF-268 CNS 99.2% | SF-295 CNS 115% | SF-539 CNS 80.5% | UACC-257 melanoma 77.8% | M14 melanoma 76.4%

O=C(CSc1nc2ccccc2[nH]1)Nc1cccc(Cl)c1
inactive: NCI-H23 lung 98.4% | NCI-H226 lung 101% | NCI-H322M lung 96.3% | HOP-62 NSCLC 94.9% | NCI-H460 lung 103% | HOP-92 NSCLC 90.6% | NCI-H522 lung 89% | A549/ATCC NSCLC 111% | 786-0 renal 101% | COLO 205 colon 108% | DU-145 prostate 101% | K-562 leukemia 100% | MALME-3M melanoma 97.2% | MDA-MB-231 breast 76.5% | RXF 393 renal 114% | SF-268 CNS 97.1% | SF-295 CNS 104% | SF-539 CNS 103% | UACC-257 melanoma 117% | M14 melanoma 105%

COC(=O)c1ccc2[nH]c(O)c(C(=Nc3ccc(N(C)C(=O)CN4CCN(C)CC4)cc3)c3ccccc3)c2c1
active: 786-0 renal 1.61% | K-562 leukemia 9.67% | MALME-3M melanoma -6.01% | RXF 393 renal -39.3% | SF-539 CNS -25.5%
inactive: NCI-H23 lung 31.1% | NCI-H226 lung 19% | NCI-H322M lung 76.8% | HOP-62 NSCLC 26.1% | NCI-H460 lung 24.9% | HOP-92 NSCLC 59.7% | NCI-H522 lung 50.3% | A549/ATCC NSCLC 39.4% | COLO 205 colon 11.4% | DU-145 prostate 21.5% | MDA-MB-231 breast 22.6% | SF-268 CNS 27.7% | SF-295 CNS 27.3% | UACC-257 melanoma 35.4% | M14 melanoma 11.2%

NC(=O)C1(Nc2ccc(Br)cc2)CCCC1
inactive: NCI-H23 lung 97.5% | NCI-H226 lung 98.9% | NCI-H322M lung 107% | HOP-62 NSCLC 103% | NCI-H460 lung 110% | HOP-92 NSCLC 110% | NCI-H522 lung 92.9% | A549/ATCC NSCLC 103% | 786-0 renal 102% | COLO 205 colon 104% | DU-145 prostate 119% | K-562 leukemia 116% | MALME-3M melanoma 108% | MDA-MB-231 breast 101% | RXF 393 renal 115% | SF-268 CNS 106% | SF-295 CNS 106% | SF-539 CNS 89.8% | UACC-257 melanoma 101% | M14 melanoma 97.1%

Cc1ccccc1C(=O)NN
inactive: NCI-H23 lung 104% | NCI-H226 lung 113% | NCI-H322M lung 90.6% | HOP-62 NSCLC 93.3% | NCI-H460 lung 115% | HOP-92 NSCLC 80.6% | NCI-H522 lung 92% | A549/ATCC NSCLC 89.2% | 786-0 renal 112% | COLO 205 colon 110% | DU-145 prostate 120% | K-562 leukemia 104% | MALME-3M melanoma 106% | MDA-MB-231 breast 126% | RXF 393 renal 118% | SF-268 CNS 120% | SF-295 CNS 106% | SF-539 CNS 114% | UACC-257 melanoma 103% | M14 melanoma 107%

N#Cc1c(-c2ccccc2)nc(SCC(=O)Nc2nc(-c3ccc(Cl)cc3)cs2)[nH]c1=O
inactive: NCI-H23 lung 84.1% | NCI-H226 lung 95.9% | NCI-H322M lung 97.9% | HOP-62 NSCLC 90.2% | NCI-H460 lung 106% | HOP-92 NSCLC 80.7% | NCI-H522 lung 77.6% | A549/ATCC NSCLC 94.6% | 786-0 renal 96.2% | COLO 205 colon 106% | DU-145 prostate 113% | K-562 leukemia 94.2% | MALME-3M melanoma 129% | MDA-MB-231 breast 120% | RXF 393 renal 110% | SF-268 CNS 103% | SF-295 CNS 98.2% | SF-539 CNS 100% | UACC-257 melanoma 97.4% | M14 melanoma 93.7%

Cc1c(C(=O)NCCCc2ccccc2)sc2ncc(-c3ccc(Br)cc3)n12
inactive: NCI-H23 lung 91.7% | NCI-H226 lung 102% | NCI-H322M lung 100% | HOP-62 NSCLC 99.3% | NCI-H460 lung 107% | HOP-92 NSCLC 113% | NCI-H522 lung 98.5% | A549/ATCC NSCLC 108% | 786-0 renal 100% | COLO 205 colon 113% | DU-145 prostate 104% | K-562 leukemia 101% | MALME-3M melanoma 101% | MDA-MB-231 breast 99.4% | RXF 393 renal 109% | SF-268 CNS 98.9% | SF-295 CNS 112% | SF-539 CNS 103% | UACC-257 melanoma 109% | M14 melanoma 100%

O=C(N/N=C/c1ccc(Cl)cc1)c1ccc(C(F)(F)F)nc1Nc1cccc(C(F)(F)F)c1
active: NCI-H23 lung -36.7% | NCI-H322M lung 8.21% | NCI-H460 lung 6.99% | HOP-92 NSCLC -0.43% | NCI-H522 lung 8.57% | COLO 205 colon -12.6% | K-562 leukemia 1.81% | SF-268 CNS 2.52% | SF-295 CNS -22.9% | SF-539 CNS 3.47%
inactive: NCI-H226 lung 21.2% | HOP-62 NSCLC 43.5% | A549/ATCC NSCLC 19.5% | 786-0 renal 23.1% | DU-145 prostate 13.2% | MALME-3M melanoma 50.4% | MDA-MB-231 breast 16% | RXF 393 renal 42.6% | UACC-257 melanoma 20% | M14 melanoma 42.7%

COc1ccc(C(=O)/C=C/c2sc(Cl)nc2Cl)cc1
inactive: NCI-H226 lung 40.7% | NCI-H322M lung 93.1% | HOP-62 NSCLC 68.3% | NCI-H460 lung 29.5% | HOP-92 NSCLC 32.8% | NCI-H522 lung 19.1% | A549/ATCC NSCLC 78.1% | 786-0 renal 18.5% | DU-145 prostate 61.9% | MALME-3M melanoma 32.1% | MDA-MB-231 breast 38.7% | RXF 393 renal 24.6% | SF-268 CNS 31.9% | SF-295 CNS 52.3% | UACC-257 melanoma 72.8%
active: NCI-H23 lung 8.44% | COLO 205 colon 1.55% | K-562 leukemia 9.56% | SF-539 CNS -20.5% | M14 melanoma 6.12%

CCS(=O)(=O)c1ncnc2nc[nH]c12
inactive: NCI-H23 lung 111% | NCI-H226 lung 94.2% | NCI-H322M lung 106% | HOP-62 NSCLC 93.5% | NCI-H460 lung 105% | HOP-92 NSCLC 77.1% | NCI-H522 lung 65.4% | A549/ATCC NSCLC 89.4% | 786-0 renal 95% | COLO 205 colon 102% | DU-145 prostate 112% | K-562 leukemia 101% | MALME-3M melanoma 106% | MDA-MB-231 breast 111% | RXF 393 renal 113% | SF-268 CNS 104% | SF-295 CNS 99.8% | SF-539 CNS 95.1% | UACC-257 melanoma 93.1% | M14 melanoma 88.1%
